This is an account of results in article PMC7862700, “An all-to-all approach to the identification of sequence-specific readers for epigenetic DNA modifications on cytosine”.

Common to all, as to assay: DAPPL (digital affinity profiling via proximity ligation, sequencing); 10 mM Tris-HCl pH 7.5, 50 mM NaCl, 1 mM DTT, 4% glycerol, room temperature, 30 min; GST-TFs on glutathione beads, 16-mer random dsDNA library, 0.1% formaldehyde crosslink after washing; high values mean tight binding
What all share (conditions): protein: recombinant; tags: N-terminal GST; dsDNA, one strand shown

The target in one assay is ETV5 (Homo sapiens, UniProt P41161 1-510). In short, it runs like this: (§1)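 Binding signal is given per hexamer as its read frequency for a factor divided by its frequency in the tag-only sample. GST-fused human transcription factors were expressed in yeast, captured on glutathione beads, barcoded with DNA and pooled with that sample, then incubated with 200 nmole of a 16-mer random double-stranded DNA library in Tris/NaCl/DTT/glycerol buffer for 30 min at room temperature. The pools were then washed, crosslinked, proximity-ligated, amplified by PCR and sequenced on an Illumina NextSeq500.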
Chain of ETV5 (P41161 whole entry, the tested form may be a part): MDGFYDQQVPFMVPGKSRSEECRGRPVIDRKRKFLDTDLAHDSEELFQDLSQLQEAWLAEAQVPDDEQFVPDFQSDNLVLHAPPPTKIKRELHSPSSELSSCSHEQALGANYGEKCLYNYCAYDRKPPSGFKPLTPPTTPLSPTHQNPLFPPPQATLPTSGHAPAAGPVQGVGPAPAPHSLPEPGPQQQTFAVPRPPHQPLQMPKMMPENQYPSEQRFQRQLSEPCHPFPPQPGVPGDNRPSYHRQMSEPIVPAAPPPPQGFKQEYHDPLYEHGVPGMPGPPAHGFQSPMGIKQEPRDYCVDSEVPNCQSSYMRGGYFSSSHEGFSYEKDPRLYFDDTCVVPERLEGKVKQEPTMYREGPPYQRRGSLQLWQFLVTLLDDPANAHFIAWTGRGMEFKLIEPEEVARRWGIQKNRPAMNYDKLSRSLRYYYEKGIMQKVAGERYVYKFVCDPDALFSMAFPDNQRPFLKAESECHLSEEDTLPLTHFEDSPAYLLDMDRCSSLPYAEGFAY

The next assay has as its target T1, SPIC (Homo sapiens, UniProt Q8N5J4 1-248).
T1 sequence: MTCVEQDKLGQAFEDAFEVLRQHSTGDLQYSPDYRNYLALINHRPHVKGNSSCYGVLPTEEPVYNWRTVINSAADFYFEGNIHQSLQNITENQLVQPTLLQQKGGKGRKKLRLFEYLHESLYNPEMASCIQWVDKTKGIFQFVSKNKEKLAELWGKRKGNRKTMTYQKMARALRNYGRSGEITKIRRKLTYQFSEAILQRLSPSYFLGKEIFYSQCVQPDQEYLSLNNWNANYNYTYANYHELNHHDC
An outline of the steps: as §1

The next assay deals with ELF4 (Homo sapiens, UniProt Q99607 1-663). An outline of the steps: as §1
Chain of ELF4 (Q99607 whole entry): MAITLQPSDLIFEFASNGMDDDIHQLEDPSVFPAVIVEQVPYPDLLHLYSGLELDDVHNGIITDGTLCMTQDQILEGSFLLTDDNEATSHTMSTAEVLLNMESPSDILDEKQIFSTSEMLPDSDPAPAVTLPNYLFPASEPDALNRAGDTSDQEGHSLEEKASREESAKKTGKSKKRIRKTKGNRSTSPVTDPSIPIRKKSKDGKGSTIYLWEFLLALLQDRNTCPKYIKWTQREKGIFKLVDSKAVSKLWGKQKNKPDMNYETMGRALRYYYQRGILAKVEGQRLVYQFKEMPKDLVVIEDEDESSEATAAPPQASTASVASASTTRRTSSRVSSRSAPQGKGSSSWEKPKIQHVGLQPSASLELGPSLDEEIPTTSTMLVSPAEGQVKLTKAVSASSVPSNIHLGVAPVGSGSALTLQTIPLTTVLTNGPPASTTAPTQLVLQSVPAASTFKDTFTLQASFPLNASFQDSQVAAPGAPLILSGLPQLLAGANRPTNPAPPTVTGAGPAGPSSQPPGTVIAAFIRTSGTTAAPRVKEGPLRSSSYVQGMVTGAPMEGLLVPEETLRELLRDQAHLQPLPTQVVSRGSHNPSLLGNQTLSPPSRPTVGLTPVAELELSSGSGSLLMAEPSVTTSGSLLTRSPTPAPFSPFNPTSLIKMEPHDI
A further assay deals with T2, ELK4 (Homo sapiens, UniProt P28324-2 1-405).
T2 sequence: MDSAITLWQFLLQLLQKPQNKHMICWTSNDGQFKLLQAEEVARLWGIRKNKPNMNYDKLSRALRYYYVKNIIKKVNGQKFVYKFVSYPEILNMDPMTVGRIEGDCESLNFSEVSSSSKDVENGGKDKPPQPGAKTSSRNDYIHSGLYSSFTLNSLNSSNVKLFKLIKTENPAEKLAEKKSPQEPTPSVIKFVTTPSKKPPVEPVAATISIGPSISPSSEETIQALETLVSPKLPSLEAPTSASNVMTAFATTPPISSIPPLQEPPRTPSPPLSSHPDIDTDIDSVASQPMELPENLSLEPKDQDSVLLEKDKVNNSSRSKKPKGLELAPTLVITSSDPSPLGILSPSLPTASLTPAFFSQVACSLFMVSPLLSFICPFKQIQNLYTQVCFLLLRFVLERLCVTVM
An outline of the steps:
as §1

The target of another assay is T3, ETV2 (Homo sapiens, UniProt O00321 1-342).
T3 sequence: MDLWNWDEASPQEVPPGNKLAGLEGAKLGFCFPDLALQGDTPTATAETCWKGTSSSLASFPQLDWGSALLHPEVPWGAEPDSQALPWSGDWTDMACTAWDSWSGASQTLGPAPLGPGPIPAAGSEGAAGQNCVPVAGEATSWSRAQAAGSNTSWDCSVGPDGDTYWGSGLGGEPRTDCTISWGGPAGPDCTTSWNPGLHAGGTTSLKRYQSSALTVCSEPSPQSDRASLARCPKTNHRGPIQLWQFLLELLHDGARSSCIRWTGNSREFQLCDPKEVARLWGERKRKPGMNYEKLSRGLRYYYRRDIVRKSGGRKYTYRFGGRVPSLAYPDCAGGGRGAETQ
An outline of the steps:
as §1

The target in another assay is T4, ELF3 (Homo sapiens, UniProt P78545 1-371).
T4 sequence: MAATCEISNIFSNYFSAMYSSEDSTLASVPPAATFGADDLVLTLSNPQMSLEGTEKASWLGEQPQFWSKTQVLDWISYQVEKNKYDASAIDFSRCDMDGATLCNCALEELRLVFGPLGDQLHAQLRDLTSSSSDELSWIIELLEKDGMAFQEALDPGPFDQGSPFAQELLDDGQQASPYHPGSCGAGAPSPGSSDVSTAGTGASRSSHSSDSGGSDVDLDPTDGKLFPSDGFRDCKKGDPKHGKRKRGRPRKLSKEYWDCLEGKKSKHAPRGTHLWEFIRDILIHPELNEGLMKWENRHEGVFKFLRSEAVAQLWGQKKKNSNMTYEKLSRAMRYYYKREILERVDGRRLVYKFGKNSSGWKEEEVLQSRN
In short, it runs like this:
as §1

The target of a further assay is T5, FEV (Homo sapiens, UniProt Q99581 1-238).
T5 sequence: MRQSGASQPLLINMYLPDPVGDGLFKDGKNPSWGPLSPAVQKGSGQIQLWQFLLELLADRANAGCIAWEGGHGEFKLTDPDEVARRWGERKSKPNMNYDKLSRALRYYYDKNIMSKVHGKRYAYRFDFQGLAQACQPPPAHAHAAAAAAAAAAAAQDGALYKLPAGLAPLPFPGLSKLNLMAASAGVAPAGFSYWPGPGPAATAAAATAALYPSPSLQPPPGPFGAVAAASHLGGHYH
An outline of the steps: as §1

Another assay concerns the target ETV1 (Homo sapiens, UniProt P50549 1-477). In short, it runs like this:
as §1

Another assay has as its target CRX (Homo sapiens, UniProt O43186 1-299). An outline of the steps: as §1

Chain of CRX (O43186 whole entry): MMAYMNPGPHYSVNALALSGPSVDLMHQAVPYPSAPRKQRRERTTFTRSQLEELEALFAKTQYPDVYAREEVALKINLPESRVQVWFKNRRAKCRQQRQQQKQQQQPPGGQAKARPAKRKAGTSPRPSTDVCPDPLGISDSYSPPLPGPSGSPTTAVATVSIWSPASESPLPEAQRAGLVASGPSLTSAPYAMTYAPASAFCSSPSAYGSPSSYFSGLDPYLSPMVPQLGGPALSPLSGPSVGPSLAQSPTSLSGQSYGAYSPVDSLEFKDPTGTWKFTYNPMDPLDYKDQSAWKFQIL
Chain of ETV1 (P50549 whole entry): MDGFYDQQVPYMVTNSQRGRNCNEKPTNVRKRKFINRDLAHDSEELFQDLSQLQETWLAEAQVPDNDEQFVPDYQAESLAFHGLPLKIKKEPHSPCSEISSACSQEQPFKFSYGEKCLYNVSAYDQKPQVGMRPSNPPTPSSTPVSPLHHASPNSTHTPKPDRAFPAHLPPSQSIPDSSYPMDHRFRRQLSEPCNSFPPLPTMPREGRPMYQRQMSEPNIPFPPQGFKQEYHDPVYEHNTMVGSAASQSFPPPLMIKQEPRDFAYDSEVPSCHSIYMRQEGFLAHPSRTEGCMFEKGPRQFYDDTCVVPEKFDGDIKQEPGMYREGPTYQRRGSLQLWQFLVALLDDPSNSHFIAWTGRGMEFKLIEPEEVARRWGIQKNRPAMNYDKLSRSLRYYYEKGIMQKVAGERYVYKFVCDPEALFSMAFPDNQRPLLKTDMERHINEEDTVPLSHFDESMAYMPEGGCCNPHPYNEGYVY

Turning to GGCCCT, the binding signal in the assay with ETV5 is 1.04 fold enrichment (6-mer frequency, TF over GST control); in the assay with SPIC, 1.11 fold enrichment (6-mer frequency, TF over GST control); with ELF4 it was 1.06 fold enrichment (6-mer frequency, TF over GST control); with ELK4 it was 1.06 fold enrichment (6-mer frequency, TF over GST control); with ETV2, 1.14 fold enrichment (6-mer frequency, TF over GST control); in the assay with ELF3, 1.11 fold enrichment (6-mer frequency, TF over GST control).

As for CACTCA, the binding signal with FEV is 1.16 fold enrichment (6-mer frequency, TF over GST control); in the assay with ETV5, 1.09 fold enrichment (6-mer frequency, TF over GST control); in the assay with SPIC, 1.3 fold enrichment (6-mer frequency, TF over GST control); with ELF4, 1.18 fold enrichment (6-mer frequency, TF over GST control); with ELK4, 1.17 fold enrichment (6-mer frequency, TF over GST control); with ETV2, 1.27 fold enrichment (6-mer frequency, TF over GST control). In addition, the binding signal with ELF3 is 1.17 fold enrichment (6-mer frequency, TF over GST control); with ETV1, 1.1 fold enrichment (6-mer frequency, TF over GST control).

As to CGACGT, the binding signal with FEV was 1.09 fold enrichment (6-mer frequency, TF over GST control); with ETV5 it was 1.12 fold enrichment (6-mer frequency, TF over GST control); with SPIC, 1.05 fold enrichment (6-mer frequency, TF over GST control); in the assay with ELF4, 1.21 fold enrichment (6-mer frequency, TF over GST control); with ELK4 it was 1.15 fold enrichment (6-mer frequency, TF over GST control); with ETV2, 1.49 fold enrichment (6-mer frequency, TF over GST control). The binding signal was 1.09 fold enrichment (6-mer frequency, TF over GST control) with ELF3 and 1.05 fold enrichment (6-mer frequency, TF over GST control) with ETV1.

Consider TACAGG, for which the binding signal was 1.23 fold enrichment (6-mer frequency, TF over GST control) with FEV; 1.24 fold enrichment (6-mer frequency, TF over GST control) with ETV5; 1.2 fold enrichment (6-mer frequency, TF over GST control) with SPIC; 1.14 fold enrichment (6-mer frequency, TF over GST control) with ELF4; 1.26 fold enrichment (6-mer frequency, TF over GST control) with ELK4; 1.15 fold enrichment (6-mer frequency, TF over GST control) with ETV2. Further, the binding signal was 1.15 fold enrichment (6-mer frequency, TF over GST control) in the assay with ELF3; 1.08 fold enrichment (6-mer frequency, TF over GST control) with CRX; 1.15 fold enrichment (6-mer frequency, TF over GST control) with ETV1.

As to TAGGTC, the binding signal with ETV5 is 1.06 fold enrichment (6-mer frequency, TF over GST control); with SPIC, 1.11 fold enrichment (6-mer frequency, TF over GST control); with ELF4, 1.02 fold enrichment (6-mer frequency, TF over GST control); with ELK4 it was 1.11 fold enrichment (6-mer frequency, TF over GST control); with ETV2, 1.14 fold enrichment (6-mer frequency, TF over GST control); with ELF3, 1.06 fold enrichment (6-mer frequency, TF over GST control). In the assay with ETV1, the binding signal is 1.01 fold enrichment (6-mer frequency, TF over GST control).

On to ACACAA, for which the binding signal in the assay with FEV is 1.17 fold enrichment (6-mer frequency, TF over GST control); with ETV5, 1.19 fold enrichment (6-mer frequency, TF over GST control); with SPIC, 1.22 fold enrichment (6-mer frequency, TF over GST control); with ELF4, 1.17 fold enrichment (6-mer frequency, TF over GST control); with ELK4, 1.05 fold enrichment (6-mer frequency, TF over GST control); with ETV2 it was 1.1 fold enrichment (6-mer frequency, TF over GST control). Further, the binding signal in the assay with ELF3 was 1.11 fold enrichment (6-mer frequency, TF over GST control); in the assay with ETV1, 1.14 fold enrichment (6-mer frequency, TF over GST control).

In the case of GATATC, the binding signal is 4.01 fold enrichment (6-mer frequency, TF over GST control) with FEV; 1.6 fold enrichment (6-mer frequency, TF over GST control) in the assay with ETV5; 1.41 fold enrichment (6-mer frequency, TF over GST control) in the assay with SPIC; 1.34 fold enrichment (6-mer frequency, TF over GST control) in the assay with ELF4; 1.49 fold enrichment (6-mer frequency, TF over GST control) with ELK4; 1.51 fold enrichment (6-mer frequency, TF over GST control) with ETV2. In addition, the binding signal with ELF3 is 1.59 fold enrichment (6-mer frequency, TF over GST control); with CRX it was 1.02 fold enrichment (6-mer frequency, TF over GST control); with ETV1, 1.51 fold enrichment (6-mer frequency, TF over GST control).

For the sequence TGTATA, the binding signal in the assay with FEV is 1.02 fold enrichment (6-mer frequency, TF over GST control); with ETV5 it was 1.15 fold enrichment (6-mer frequency, TF over GST control); with SPIC it was 1.07 fold enrichment (6-mer frequency, TF over GST control); with ELF4, 1.06 fold enrichment (6-mer frequency, TF over GST control); with ELK4 it was 1.22 fold enrichment (6-mer frequency, TF over GST control); with ETV2, 1.04 fold enrichment (6-mer frequency, TF over GST control). Also, the binding signal is 1.02 fold enrichment (6-mer frequency, TF over GST control) in the assay with ELF3; 1.03 fold enrichment (6-mer frequency, TF over GST control) in the assay with CRX; 1.16 fold enrichment (6-mer frequency, TF over GST control) with ETV1.
